Results: PubChem BioAssay (NCI)
This is part of a sample that, as a whole, favours compounds with a hit. Of some 83,000 tested, about 20% had one in any assay.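 48-hour exposure, single concentration, 96-well plates; percent growth endpoint where 0 means no net growth. Active: below 10.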 A number with no mark means an inactive call. Active and inactive are the calls of the source. Where a SMILES comes first, the peptide text is derived from it. Bridges are numbered along the chain shown (N, C = ends). [ ]: non-standard residue; d: D form. The star is where a group is joined. ξ: configuration not given here. ξNMePhe(4-NMe2) = CNC(Cc1ccc(N(C)C)cc1)C(=O)O; Picolinoyl(3-OH) = O=C(c1ncccc1O)*; ξPip(4-oxo) = O=C1CCNC(C(=O)O)C1; Phg = N[CH](C(=O)O)c1ccccc1; Abu = CC[CH](N)C(=O)O

What follows are compounds tested on OVCAR-5 ovarian (assay: NCI-60 one-dose screen, 48 h (100 = growth as untreated, 0 = no growth, -100 = all killed)). Conditions: 10 µM.
Description: Growth inhibition of the OVCAR-5 human tumor cell line is measured as a screen for anti-cancer activity. Cells are grown in 96 well plates and exposed to the test compound for 48 hours. Compounds are tested at a single concentration, which is 10^-5 M for most compounds. The reported endpoint is percent growth (GI% or GIPRCNT), where numbers from 0 - 100% represent growth inhibition, and numbers from -100% - 0 represent cell death. For example, a value of 40 represents 60% growth inhibition. A value of 0 means no net growth occurred over the course of the experiment. A value of -40 indicates 40% of cells at the beginning of the experiment died by the end of the experiment. A value of -100 means all cells are dead at the end of the experiment.
NCI-60 Human Tumor Cell Lines Screen was performed using the standard one-dose NCI protocol, which is described in more detail at https://dtp.cancer.gov/discovery_development/nci-60/default.htm.
Compounds with GIPRCNT values below 10 were considered active. Activity score was based on GIPRCNT using the following formula: […]
Score is 0 for GIPRCNT values of 100 or above, 50 for GIPRCNT values of 0, and 100 for GIPRCNT values of -100.

SMILES | growth
CCCCCCCCCCCCCCCCC1CC(=O)OC1=O (stereo not given) | 102%
O=C1C=CC(=O)N1c1ccc(I)cc1Cl | 102%
NC(=S)NN=C1CCCC1 | 115%
CCCCCCCCCCC(C)Br (stereo not given) | 104%
C/C(=N\NC(=O)c1ccccc1N)c1ccccc1O | 52.2%
Cc1cc(C(O)(c2ccc(Nc3ccccc3)cc2)c2ccc(Nc3ccc(S(=O)(=O)O)cc3)cc2)ccc1N (stereo not given) | -65.8% (active)
O=C(CCl)N1CCN(C/C=C/c2ccccc2)CC1 | 111%
S=C(Nc1ccccc1)N1CCCCC1 | 90.1%
CN(C)CCN(Cc1ccccc1)c1ccccc1 | 125%
Cc1cc2nc(CO)[nH]c2cc1C | 100%
COc1cc(C(=O)NC(=S)Nc2ccc3ccccc3c2)cc(OC)c1OC | 99.9%
CO[C@H]1C[C@@H]2CC[C@@H](C)[C@@](O)(O2)C(=O)C(=O)N2CCCC[C@H]2C(=O)O[C@H]([C@H](C)C[C@@H]2CC[C@@H](O)[C@H](OC)C2)CC(=O)[C@H](C)C=C(C)[C@@H](O)[C@@H](OC)C(=O)[C@H](C)C[C@H](C)/C=C/C=C/C=C1C | -6.29% (active)
OCCN(CCO)C(=S)S | 120%
Cc1ncc(C#N)c(N)n1 | 99.5%
CC(C)(N)COS(=O)(=O)O | 107%
CC(=O)OCCC(C)CCC=C(C)C (stereo not given) | 102%
O=C(N/N=C/c1ccccc1O)Nc1nn[nH]n1 | 92.3%
CCOC(=O)C(CCC(C)C)C(=O)OCC | 107%
Cc1ccc(C(=O)NC2c3ccccc3Oc3ccccc32)cc1 | 80.6%
O=C(Nc1ccccc1C(=O)NCC1CC1)c1cccs1 | 99.9%

SMILES | growth
Cn1cnc2nc(Cl)nc(Cl)c21 | 59.8%
O=C(O)CCC(=O)OC(C1CO1)C(OC(=O)CCC(=O)O)C1CO1 (stereo not given) | 93.4%
O=C(CN1CCNCC1)N1CCOCC1 | 109%
N#CCc1ccc([N+](=O)[O-])cc1 | 119%
O=C(O)c1ccc(S(=O)(=O)O)cc1 | 107%
COC(=O)c1ccc(C(C)C)cc1 | 103%
CCOC(=O)/C(C#N)=C/c1cccc(C)c1 | 96.1%
COc1cc(OC)c2ccc(=O)oc2c1 | 90.3%
CCC/C=C(/C(C)=O)C(=O)OCC | 92.7%
CC(C)OC(=O)c1cc(NC(=S)OC(C)C)ccc1Cl | 67.2%
O=C(Nc1ccccc1)OCCc1ccccc1 | 92.7%
O=C(O)C(Cc1ccccc1)C(=O)O | 111%
O=C(O)c1cccc([N+](=O)[O-])c1 | 120%
Cc1cc2nc(CC(=O)c3cccc([N+](=O)[O-])c3)c(=O)[nH]c2cc1C | 92.1%
C=C[Si](OC(C)=O)(OC(C)=O)OC(C)=O | 115%
COc1ccc(C)cc1OC | 114%
O=C(CC(=O)c1ccccc1O)c1ccccc1 | 101%
CC(=O)OC1CC2C(C)(C)OC3CC(=O)OCC32C2CCC3(C)C(=CCC3c3ccoc3)C12C (stereo not given) | 95.9%
CCC1NC(=O)C(NC(=O)c2ncccc2O)C(C)OC(=O)C(c2ccccc2)NC(=O)C2CC(=O)CCN2C(=O)C(Cc2ccc(N(C)C)cc2)N(C)C(=O)C2CCCN2C1=O (stereo not given) (tested in a mixture with another compound) ({Picolinoyl(3-OH)}-T[Abu]P[ξNMePhe(4-NMe2)][ξPip(4-oxo)][Phg]; ester 1-C; configuration not given here) | -21.3% (active)
COc1cccc(/C=N/NC(=S)NC2CC3CCC2C3)c1O (stereo not given) | 85.1%
